# Source: PubChem BioAssay (NCATS)
# Results filed as inconclusive are left out. The source made the active and inactive calls. The call rests on the fitted dose curve; in most records, active means well fitted inhibition curve with a large enough effect; inconclusive means small, poorly fitted or top-dose-only effect; inactive means flat fitted curve, though single readings scatter.
# System: Zika virus NS2B-NS3 protease
# Assay: Primary screen GU AMC qHTS for Zika virus inhibitors (AID 1347154);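 further: 0% = no-inhibitor control and -100% = no-enzyme control; nearly all actives have a fitted effect of over 70% in size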
# Details: Zika NS2B-NS3 unlinked protease, AMC fluorogenic substrate; series mostly up to 54.1 µM; activity change, negative = inhibition: at the top concentration
# How it was run: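 Unlinked Zika NS2B hydrophilic domain–NS3 protease complex at 25 nM in 10 mM Tris-HCl pH 8.0, 0.01% Tween 20, with an AMC peptide substrate. Fluorescence change (340/450 nm) over 15 min at room temperature, normalized to controls, fitted to 4-parameter Hill.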
row,SMILES,"activity change, negative = inhibition"
1,CC(NN)c1ccccc1 (stereo not drawn),1.22% [at 25.8 µM] (inactive)
2,CCCCNc1ccc(C(=O)OCCN(CC)CC)cc1,-1.61% (inactive)
3,O=C(OCC1(COC(=O)c2cccnc2)CCCC(COC(=O)c2cccnc2)(COC(=O)c2cccnc2)C1O)c1cccnc1,-4.34% (inactive)
4,Nc1c(I)cc(I)c(C(=O)N(CCC(=O)O)c2ccccc2)c1I,-1.4% (inactive)
5,CCOc1ccc(NS(=O)(=O)c2ccc(N)cc2)nn1,0.388% (inactive)
6,CC(C)(Oc1ccc(Cl)cc1)C(=O)OCCCOC(=O)C(C)(C)Oc1ccc(Cl)cc1,-10.9% (inactive)
7,COC(=O)/C=C\C(=O)OC,3.65% (inactive)
8,[O-][n+]1cccc(/C(Cl)=N/OC[C@@H](O)CN2CCCCC2)c1,-3.44% (inactive)
9,Cc1ccccc1C(=O)N1CC/C(=N\OS(=O)(=O)O)c2ccc(Cl)cc21,-3.51% (inactive)
10,Nc1ccc(O)cc1,-3.26% (inactive)
11,COc1ccccc1OCC1CNC(=O)O1 (stereo not drawn),-1.97% (inactive)
12,O=C(CCCCCCCCC#CI)Oc1ccccc1,-13.9% (inactive)
13,CC(=O)N(CC(O)CO)c1c(I)c(C(=O)NCCO)c(I)c(C(=O)NCC(O)CO)c1I (stereo not drawn),-2.46% (inactive)
14,NS(=O)(=O)c1cc(C(=O)NN2C[C@H]3[C@H]4CCC(C4)[C@H]3C2)ccc1Cl,3.41% (inactive)
15,CC(=O)N[C@@H](CCC(N)=O)C(=O)O,-2.96% (inactive)
16,CCOC(=O)C(O)c1ccccc1 (stereo not drawn),0.857% (inactive)
17,CCCCC(CC)COC(=O)c1ccccc1C(=O)O (stereo not drawn),-9.51% [at 104 µM] (inactive)
18,CC(C(O)c1ccccc1)N(C)CCOC(c1ccccc1)c1ccccc1 (stereo not drawn),-6.03% (inactive)
19,CN(C)CCOC1=Cc2ccccc2Sc2ccc(Cl)cc21,-5.08% (inactive)

row,SMILES,"activity change, negative = inhibition"
1,OCCOCCN1CCN(C(c2ccccc2)c2ccc(Cl)cc2)CC1 (stereo not drawn),-10.9% (inactive)
2,Cc1cc(O)c(C)c(C)c1O,-0.406% (inactive)
3,CCCCCC(=O)O[C@]1(C(C)=O)CC[C@H]2[C@@H]3CCC4=CC(=O)CC[C@]4(C)[C@H]3CC[C@@]21C,-13.9% (inactive)
4,OCc1c[nH]c2ccccc12,-5.83% [at 104 µM] (inactive)
5,CC(=O)Oc1ccc(C2(c3ccc(OC(C)=O)cc3)Oc3ccccc3NC2=O)cc1,-12.9% (inactive)
6,O=C1CC(c2ccc(Cl)cc2)CC(=O)N1,7.65% (inactive)
7,CC[N+](CC)(CC)CCOC(=O)C(C1CCCC1)C1CCCC1,-1.55% (inactive)
8,C[C@H]1NCc2cc(-c3ccc4c(=O)c(C(=O)O)cn(C5CC5)c4c3OC(F)F)ccc21,-4.99% [at 25.8 µM] (inactive)
9,CNC[C@H](O)[C@@H](O)[C@H](O)[C@H](O)CO,-3.82% (inactive)
10,O=C(CCCl)NCc1ccccc1,0.897% (inactive)
11,CC(C)C(C)(C)C(C)(C)C(C)(C)S,-3.05% [at 104 µM] (inactive)
12,CO[C@@]1(NC(=O)CSC[C@@H](N)C(=O)O)C(=O)N2C(C(=O)O)=C(CSc3nnnn3C)CS[C@@H]21,0.699% (inactive)
13,NS(=O)(=O)c1cc2c(cc1Cl)CN(C1CCCCC1)C2=O,-7.03% (inactive)
14,CC(C)NC(=O)c1ccc(C=O)cc1,3.21% (inactive)
15,Cc1oc(-c2ccccc2)nc1CCC(=O)c1ccc(CC2SC(=O)NC2=O)cc1 (stereo not drawn),-18.3% (inactive)
16,C[C@@H]1CCC[C@H](C)N1CCCC(O)(c1ccccc1)c1ccccn1 (stereo partly drawn),-4.66% (inactive)
17,COc1cc(OC)nc(O[C@H](C(=O)O)C(OC)(c2ccccc2)c2ccccc2)n1,6.08% (inactive)
18,CC(=O)Nc1ccc(S(=O)(=O)Nc2cc(C)on2)cc1,0.421% (inactive)
19,CCNC(=O)NCCCOc1cccc(CN2CCCCC2)c1,6.13% (inactive)
